Cardio protect: myocardial damage modulation in H9c2 cells. AID 588492. protection from H2O2 cell death, % at 20 µM. hit rate 0.63% among 360,000. H9c2 cardiomyocytes, H2O2 injury protection, ATPLite, 2 h;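 active = compounds giving at least 50% protection of heart cells from peroxide-induced death in the single-dose screen, raw or plate-pattern-corrected value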
FAS-TE inh: FAS thioesterase (human) inhibition. P49327. recombinant FAS-TE, OMFH fluorogenic substrate, fluorescence endpoint. inhibition, % at 15 µM. hit rate 0.67% among 360,000. AID 602261;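 active = compounds whose normalised, plate-corrected inhibition of enzyme fluorescence in the single-dose primary screen is 50% or more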
CR mimetic SO: yeast age-related superoxide inhibition as caloric restriction mimetic; S. cerevisiae aged cells, superoxide DHE fluorescence; hits give low values; superoxide response (% of plate mean), % at 10 µM; hit rate 0.18% among 330,000;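 active = superoxide response under a set limit, about three screen SD below normal, cut at about 65% in these data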;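 also: yeast aged for seven days with compound at 30 °C before DHE staining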
aDG glyco up: alpha-DG glycosylation activation; Pro5-aDG cells, alpha-DG glycosylation AlphaScreen (IIH6); 0% Pro5, 100% B10-LARGE cell signal; activation, % at 10 µM; hit rate 0.22% among 360,000; AID 624168;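 active = activation of at least 8% versus controls, or a plate z-score of at least 8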;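 also: Pro5 are CHO cells carrying HIG-tagged alpha-DG that lacks glycosylation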
MPTP block: permeability transition pore inhibition. hit rate 1.4% among 360,000. inhibition, % at 10 µM. isolated mouse mitochondria, Ca2+ swelling absorbance, 30 min;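 active = inhibition of 50% or more, scaled per plate between neutral and stimulator controls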
Mot1-301 SUMO: inhibitors of SUMOylation pathway: yeast Mot1-301 growth rescue; S. cerevisiae Mot1-301 growth rescue, ATP luminescence, 38.5C; percent above DMSO median, 100 means doubled; growth rescue, % at 18.8 µM; hit rate 1% among 320,000; AID 2716;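 active = every valid replicate shows activation above 250% relative to neutral control wells; inactive = the rest, any valid replicate at or below 250%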
A number is an active result. Compounds with a hit are over-represented: about 3.8% of the library has one in this group of screens.

For CSc1ncccc1C(=O)OCC(=O)NCc1ccc2c(c1)OCO2 the results were Cardio protect inactive, FAS-TE inh inactive, CR mimetic SO inactive, aDG glyco up inactive, MPTP block inactive and Mot1-301 SUMO 293.6.
`COC(=O)[C@]12CCCCC=C1N(Cc1cccc3ccccc13)C(=O)[C@H](CC(=O)NCc1ccccc1)C2` gave FAS-TE inh inactive, aDG glyco up inactive and MPTP block inactive.
For COc1ccc(N=c2oc3c(OC)cccc3cc2C(=O)NCc2ccco2)cc1OC the results were Cardio protect 52, FAS-TE inh inactive, CR mimetic SO inactive, aDG glyco up inactive, MPTP block inactive and Mot1-301 SUMO inactive.
`COc1c(Cl)cc(Cl)cc1C(=O)Nc1ccc(CN2CCOCC2)cc1` gave Cardio protect inactive, FAS-TE inh inactive, CR mimetic SO inactive, aDG glyco up inactive, MPTP block inactive and Mot1-301 SUMO 356.
`CN1CCN(S(=O)(=O)c2ccc(C(F)(F)F)cc2)C(c2ccccc2)C1` (configuration not stated) gave Cardio protect inactive, FAS-TE inh inactive, CR mimetic SO inactive, aDG glyco up inactive and MPTP block inactive.
Cc1ccc(N(CC(=O)NC2CCCC2)C(=O)CCCC(=O)Nc2ccccn2)cc1C was read as Cardio protect inactive, FAS-TE inh inactive, CR mimetic SO inactive, aDG glyco up inactive, MPTP block inactive and Mot1-301 SUMO inactive.
O=C(c1cc(-c2ccncc2)nc2ccc(Cl)cc12)N1CCN(Cc2ccc3c(c2)OCO3)CC1 was read as Cardio protect inactive, FAS-TE inh inactive, CR mimetic SO inactive, aDG glyco up inactive, MPTP block inactive and Mot1-301 SUMO inactive.
`c1ccc(Cn2cc(-c3ccccc3)cn2)cc1` gave Cardio protect inactive, FAS-TE inh inactive, CR mimetic SO inactive, aDG glyco up inactive, MPTP block inactive and Mot1-301 SUMO inactive.
`COc1cc(/C=C2\SC(=S)N(CCC(=O)Nc3cccc(O)c3)C2=O)cc(OC)c1OC` gave Cardio protect 67.1, FAS-TE inh inactive, CR mimetic SO inactive, aDG glyco up inactive, MPTP block inactive and Mot1-301 SUMO inactive.
`CCOC(=O)c1nc(N2CCN(C(=O)OCC)CC2)c2c3c(sc2n1)CCCC3` gave Cardio protect 62, FAS-TE inh inactive, CR mimetic SO inactive, aDG glyco up inactive, MPTP block inactive and Mot1-301 SUMO inactive.
COc1ccc(CNC(=O)c2nn(-c3ccccc3)cc2OC)cc1 was read as Cardio protect inactive, FAS-TE inh inactive, CR mimetic SO inactive, aDG glyco up inactive, MPTP block inactive and Mot1-301 SUMO inactive.
For C/C(=N\NC(=O)c1ccc2nc[nH]c2c1)c1ccc([N+](=O)[O-])cc1 the results were CR mimetic SO inactive and Mot1-301 SUMO inactive.
Screening COc1cccc(OC)c1-c1nn2c(-c3ccco3)nnc2s1 returned Cardio protect 54, FAS-TE inh inactive, CR mimetic SO inactive, aDG glyco up inactive, MPTP block inactive and Mot1-301 SUMO inactive.
CCc1ccc(NC(=O)[C@H](C)NC(=O)C2CCN(C(=O)[C@@H](N)Cc3ccccc3)CC2)cc1 was read as Cardio protect inactive, FAS-TE inh inactive, CR mimetic SO inactive, aDG glyco up inactive, MPTP block inactive and Mot1-301 SUMO inactive.
`O=C(c1cc(F)c(F)c(F)c1F)N1CCN(C(=O)C2CCCO2)CC1` (configuration not stated) gave Cardio protect inactive, FAS-TE inh inactive, CR mimetic SO inactive, aDG glyco up inactive, MPTP block inactive and Mot1-301 SUMO inactive.
For CC(C)Oc1ccc(Cn2c(=O)oc3ccccc32)cc1 the results were Cardio protect inactive, FAS-TE inh inactive, CR mimetic SO inactive, aDG glyco up inactive, MPTP block inactive and Mot1-301 SUMO inactive.
For C[C@H]1CN([C@@H](C)CO)C(=O)c2cccc(NC(=O)Nc3ccc(C(F)(F)F)cc3)c2O[C@@H]1CN(C)Cc1ccc(Cl)c(Cl)c1 the results were Cardio protect inactive, FAS-TE inh 77.2, CR mimetic SO inactive, aDG glyco up inactive, MPTP block inactive and Mot1-301 SUMO inactive.
CCOC(=O)c1c(NC(=O)C2C3C=CC(CC3)C2C(=O)O)sc(C)c1C (configuration not stated) was read as Cardio protect inactive, FAS-TE inh inactive, CR mimetic SO inactive, aDG glyco up inactive, MPTP block inactive and Mot1-301 SUMO 298.4.
Screening CSc1nc2ccc(S(=O)(=O)Nc3c(C)n(C)n(-c4ccccc4)c3=O)cc2s1 returned Cardio protect 106, FAS-TE inh inactive, CR mimetic SO inactive, aDG glyco up inactive, MPTP block inactive and Mot1-301 SUMO inactive.
For CC(C)(CNC(=O)c1ccccc1F)CNC(=O)c1ccccc1F the results were Cardio protect inactive, FAS-TE inh inactive, CR mimetic SO inactive, aDG glyco up inactive, MPTP block inactive and Mot1-301 SUMO inactive.
For Nc1nc2ccc(C(=O)NC3CCCCC3)cc2s1 the results were Cardio protect inactive, FAS-TE inh inactive, CR mimetic SO inactive, aDG glyco up inactive, MPTP block inactive and Mot1-301 SUMO inactive.
For Cn1c(NCc2cc(Br)ccc2O)nc2ccccc21 the results were Cardio protect inactive, FAS-TE inh inactive, CR mimetic SO inactive, aDG glyco up inactive, MPTP block inactive and Mot1-301 SUMO inactive.
`O=C(N/N=C/c1ccc2c(c1)OCO2)c1ccc(NC(=O)c2ccccc2Cl)cc1` gave Cardio protect 56, FAS-TE inh inactive, CR mimetic SO inactive, aDG glyco up inactive, MPTP block inactive and Mot1-301 SUMO inactive.
For COc1cc(OC)cc(C(=O)NNC(=O)C2CCCC2)c1 the results were Cardio protect inactive, FAS-TE inh inactive, CR mimetic SO inactive, aDG glyco up inactive, MPTP block inactive and Mot1-301 SUMO 331.
COc1ccc(C(=O)NCC(c2cccs2)N2CCc3ccccc32)c(OC)c1 (configuration not stated) was read as Cardio protect inactive, FAS-TE inh inactive, CR mimetic SO inactive, aDG glyco up inactive, MPTP block inactive and Mot1-301 SUMO inactive.
CC(C(=O)N(C)Cc1cccc(F)c1)N1CCN(S(=O)(=O)c2ccc3c(c2)OCCCO3)CC1 (configuration not stated) was read as Cardio protect inactive, FAS-TE inh inactive, aDG glyco up inactive and MPTP block inactive.
`CCCCCCOc1ccc(N2C(=O)CC(SC(=NCC)NCC)C2=O)cc1` (configuration not stated) gave Cardio protect inactive, FAS-TE inh inactive, CR mimetic SO 65, aDG glyco up inactive, MPTP block inactive and Mot1-301 SUMO inactive.
For Oc1ccc(/C=N/Nc2cc(N3CCOCC3)nc(N3CCOCC3)n2)cc1O the results were Cardio protect 53, FAS-TE inh inactive, CR mimetic SO inactive, aDG glyco up inactive, MPTP block inactive and Mot1-301 SUMO inactive.
`CCCCN(CCCC)Cc1cc(=O)oc2ccccc12` gave Cardio protect inactive, FAS-TE inh inactive, aDG glyco up inactive and MPTP block inactive.

Bioassay records as filed in PubChem BioAssay.
